In the library only some 2.2% were active in any assay of this set; here they are far more common.
Ba/F3 V617F tox – lowers viability of Ba/F3 cells expressing EpoR and JAK2V617F; AID 1446; 220,000 tested, 1.1% active; inhibition, % at 5.6 µM; ATP luminescence;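 active = inhibition above the campaign mean plus 3 SD over all tested compounds, cut at about 24% in these data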;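 note: cytokine-independent growth of Ba/F3 cells driven by EpoR plus mutant JAK2; 0% = DMSO-treated cells and 100% = JAK inhibitor I control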
BaF3 parental – reduces parental Ba/F3 cell viability, JAK2V617F counter-screen. 220,000 tested, 1.1% active. inhibition, % at 5.6 µM. CellTiter-Glo ATP luminescence;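 active = inhibition above a per-campaign cutoff, the mean inhibition of all tested compounds plus 3 SD, cut at about 27% in these data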;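 note: 0% = DMSO wells and 100% = JAK Inhibitor I control wells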
APP 5UTR inh – APP translation inhibition | inhibition, % at 2 µM | SH-SY5Y APP 5'UTR-luciferase reporter, luminescence | 190,000 tested, 0.82% active;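 active = inhibition above a set limit, derived from the sample mean plus 3 SD, cut at about 45% in these data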
IEC-6 tox – IEC-6 cytotoxicity, counter-screen for KLF5 inhibitors | luminescence viability | 290,000 tested, 0.78% active | inhibition, % at 5 µM | AID 1825; in the data active = inhibition above about 22%;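 note: 0% = plate median of test compound wells and 100% = cytotoxic reference compound wells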
aSyn 5UTR inh – 5' untranslated region of α-synuclein, MLPCN primary screen; alpha-synuclein 5'UTR reporter, inhibitor activity; inhibition, % (tested at 7.5 µM); 300,000 tested, 0.82% active; AID 1813; in the data active = inhibition above about 60%;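 note: H4 neuroglioblastoma cells stably carrying SNCA 5'UTR luciferase fusion; 0% = DMSO wells and 100% = positive control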
KLF5 inhibitor – kruppel-like factor 5 inhibition. DLD-1 KLF5 promoter-luciferase reporter, luminescence. inhibition, % at 5 µM. 290,000 tested, 0.23% active. AID 1700;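 active = inhibition above a per-plate limit of that plate's mean compound inhibition plus 3 SD, cut at about 60% in these data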;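 note: 0% = DMSO wells and 100% = LY294002 at 200 µM; higher means less KLF5 promoter-driven luciferase light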
An asterisk follows results filed as active; i = inactive; ? = inconclusive; · = no result given.

SMILES | Ba/F3 V617F tox | BaF3 parental | APP 5UTR inh | IEC-6 tox | aSyn 5UTR inh | KLF5 inhibitor
O=c1[nH]cnc2c1sc1nc3c(c(-c4ccc(Cl)cc4)c12)CCC3 | -1 | 2 | 51* | 4 | 35 | -18
Cc1cc(N2CCN(c3nc4ccccc4s3)CC2)n2ncnc2n1 | 44* | 48* | 12 | 5 | -42 | -25
S=C(Nc1cc(Cl)cc(Cl)c1)NC1CCN(Cc2ccccc2)CC1 | · | · | · | -2 | 72* | -2
COc1ccc(CNC(C)C2COc3ccccc3O2)c(OC)c1 (configuration not stated) | 1 | 96* | 8 | 3 | 14 | -7
COc1ccc2oc(=O)cc(CN(C)Cc3ccccc3)c2c1 | · | · | · | -4 | 19 | -33
O=C(N/N=C/c1ccc(O)c2ncccc12)c1cccc(Br)c1 | 92* | 52* | 63* | 20 | 67* | 5
COc1cccc(/C=C2\SC(=O)N(CCC(=O)N3CCC(C(=O)O)CC3)C2=O)c1 | · | · | · | 4 | -2 | 1
Cc1ccc(C(=O)N/N=C/c2ccc([N+](=O)[O-])s2)cc1 | -1 | 1 | 70* | -1 | 108* | -34
Cc1ccc(S(=O)(=O)N2CCC(C(=O)Nc3ccccc3N3CCCC3)CC2)cc1C | · | · | · | · | 2 | ·
Cc1ccc(Nc2nc(N)nc(CN3CCCCCC3)n2)c(C)c1 | 5 | 8 | -4 | -2 | 4 | -17
COc1cccc(NC(=S)N2CCC(c3ccc(C)cc3)C2)c1 (configuration not stated) | · | · | · | -5 | -66 | -48
COC(=O)c1cn(NC(=O)C2CCC(C)CC2)c(=O)c2ccccc12 (configuration not stated) | 4 | 3 | -15 | 6 | 17 | 24
CN=c1scc(-c2ccccc2Br)n1/N=C/c1ccc[nH]1 | 5 | 9 | -174 | -4 | 64* | -27
O=C(Nc1nc(-c2ccccc2)cs1)Nc1ccc(F)cc1F | -1 | 4 | -11 | -1 | -63 | -33
CSC1=NSC2=NC(=O)/C(=C\c3ccc(OC(=O)c4ccco4)cc3)C(=N)N12 | · | · | · | 2 | -46 | -89
CCOC(=O)/C(=C\c1cccnc1)C(=O)c1cc(C(C)=O)c(Nc2ccccc2)s1 | 1 | 0 | 45 | 1 | 83* | -13
COc1cc2c(cc1OC)CN(C1CC(=O)N(c3c(C)cccc3C)C1=O)CC2 (configuration not stated) | -2 | -1 | -25 | 4 | 0 | -11
Cc1ccc(S(=O)(=O)n2[nH]c(=O)cc2NC(=O)c2cccs2)cc1 | 26* | 35* | 7 | 0 | 8 | 1
CC1=CC(C)(C)N(S(=O)(=O)c2ccc(F)cc2)c2ccccc21 | 0 | 2 | 18 | -6 | -16 | -21
COc1ccc(N2CC(C(=O)Nc3ncccc3C)CC2=O)cc1 (configuration not stated) | -3 | 101* | -11 | -6 | 31 | -4
C#CC[N+]1(CC#Cc2ccccc2)CCCCC1 | 46* | 59* | 14 | -8 | 8 | -26
Cc1[nH][nH]c(=O)c1C(c1c(C)[nH][nH]c1=O)c1cn(Cc2ccccc2Cl)c2ccccc12 | 1 | 2 | 49* | -1 | 9 | -2
Cc1cc(C)n2nc(CCCCc3nc4nc(C)cc(C)n4n3)nc2n1 | -2 | 4 | 4 | -7 | 0 | -20
Oc1cc(-n2cccn2)c(O)cc1-n1cccn1 | 0 | -2 | · | -4 | -3 | 0
CC(C)(C)c1cc(CCC(=O)NNC(=S)NC(=O)c2ccccc2)cc(C(C)(C)C)c1O | -1 | 7 | 44 | 2 | 66* | -16
SMILES | Ba/F3 V617F tox | BaF3 parental | APP 5UTR inh | IEC-6 tox | aSyn 5UTR inh | KLF5 inhibitor
COc1ccc(/C=N/NC(=O)c2ccn[nH]2)cc1COc1ccc([N+](=O)[O-])c(C)c1 | -3 | 2 | · | 6 | 19 | -43
Cc1c(Cl)cccc1NC(=S)N=Nc1c(O)n(CN2CCOCC2)c2ccccc12 | 7 | 6 | 46* | 16 | 64* | -21
O=c1c2ccccc2cnn1CCOc1ccccc1 | 3 | 8 | -98 | 2 | 72* | 54
Cc1ccc(NS(=O)(=O)c2ccc(C(=O)N3CCN(c4ncccn4)CC3)cc2)cc1 | 14 | 28* | -19 | 7 | 11 | -23
CCc1ccccc1NC(=S)N=Nc1c(O)n(C)c2ccc(S(=O)(=O)N3CCOCC3)cc12 | 1 | 2 | 38 | -3 | 80* | -3
CSCC(=O)NC1CCCc2c1cnn2-c1cc(F)cc(F)c1 (configuration not stated) | · | · | · | 1 | -8 | -12
COc1ccc(S(=O)(=O)Nc2ccccn2)cc1 | · | · | · | -5 | 3 | -58
CC1CCc2nc(NC(=O)C3COc4ccccc4O3)sc2C1 (configuration not stated) | 2 | 10 | -168 | 3 | 63* | -26
O=C(OCn1ncc(Br)c(Br)c1=O)c1c(F)cccc1F | 74* | 67* | 96* | 11 | ? | -39
CCCCCC(C)NC(=S)NC(=O)c1cc(S(=O)(=O)N2CCOCC2)ccc1C (configuration not stated) | -4 | 42* | 0 | 4 | 66* | -2
CCCc1nnc(NC(=O)c2nc(S(=O)(=O)Cc3ccc(C)cc3)ncc2Cl)s1 | · | · | · | 8 | -9 | -7
O=C(/C=C/c1cccnc1)/C=C/c1cccnc1 | 95* | 103* | · | 49* | · | 5
CCN(CC)CCNC(=O)c1cc2c(-c3ccc(Cl)cc3)nn(C)c2s1 | 3 | 8 | 9 | 9 | -43 | -12
Cc1noc(C)c1C(=O)N1CCCC1 | 3 | 4 | 5 | 2 | -9 | -30
CC(=O)NC1CCCc2c1cnn2-c1ccc(C(C)(C)C)cc1 (configuration not stated) | · | · | · | -1 | -10 | -32
CC(C)(C)OC(=O)CC12CCCCC1NC(=O)O2 (configuration not stated) | · | · | · | 10 | -22 | -4
Cc1nnc(SCc2cc(=O)[nH]c(/N=C(\N)Nc3ccccc3)n2)s1 | -4 | 2 | · | 1 | 4 | -25
Cc1ccc(Cn2ccc(=O)c(OCc3ccccc3)c2C)cc1 | -5 | -2 | -35 | 0 | -110 | -76
CCOC(=O)c1c(C)nn(-c2ccc(NC(=O)/C=C/C(=O)O)cc2)c1C | -1 | -2 | · | 5 | 92* | 48
CC(CCCC(C)(C)O)NC(=O)c1cc(COc2ccc3ncccc3c2)on1 (configuration not stated) | 8 | 44* | -4 | 2 | -6 | -18
CN(C)c1ccc(NC(=S)c2ccccn2)cc1 | 0 | 5 | -58 | 2 | 97* | 58
CNc1ccc(/C=C2\COc3ccccc3C2=O)cc1[N+](=O)[O-] | -1 | 4 | -12 | -7 | -118 | -27
